Screening results (PubChem BioAssay)
A selection: hits, their analogues and other compounds. The true share with any hit is near 4.1%.
hgDAF-12 ag: hgDAF-12 agonism, primary luciferase screen; HEK293 GAL4-hgDAF12 UAS-luciferase reporter, agonist luminescence; normalized to butyrate control; activation, % at 6.8 µM; AID 687014; 1.8% of 370,000 active;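 active means activation above a cutoff set at the mean of all screened compounds plus 3 SD, cut at about 10% in these data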;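 further: 0% = DMSO wells and 100% = sodium butyrate wells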
DAX1 inh-1: inhibitors of human orphan nuclear receptor DAX1 (NR0B1). HEK293 Gal4-DAX1 luciferase reporter, luminescence. inhibition, % at 6.75 µM. 0.99% of 340,000 active;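 active means inhibition above the mean over all tested compounds plus 3 SD, cut at about 4.2% in these data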;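 further: 0% = DAX1-transfected cells with DMSO and 100% = empty-vector control cells with DMSO; inhibition shows as a rise in luminescence from relieved DAX1 repression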
Target sequence (P51843 207-470 limits assumed): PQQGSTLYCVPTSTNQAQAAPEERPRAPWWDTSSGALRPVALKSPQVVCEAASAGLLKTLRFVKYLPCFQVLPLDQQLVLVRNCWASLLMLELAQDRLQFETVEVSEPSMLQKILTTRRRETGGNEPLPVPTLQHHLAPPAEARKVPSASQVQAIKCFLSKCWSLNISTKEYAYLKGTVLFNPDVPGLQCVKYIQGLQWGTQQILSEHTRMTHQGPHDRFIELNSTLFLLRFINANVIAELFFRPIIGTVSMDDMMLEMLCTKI
hcDAF-12 act: activators of H. contortus DAF-12 nuclear receptor. 1.4% of 370,000 active. AID 652067. activation, % at 6.8 µM. HEK293 hcDAF-12 lit1-tk-luc reporter, luminescence; 0% DMSO, 100% Δ7-dafachronic acid;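 active means activation above the mean of all tested compounds plus 3 SD, cut at about 5.5% in these data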;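 further: 100% = response to 3 µM Δ7-dafachronic acid high control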
DAX1 inh-2: inhibitors of DAX1 repression of SF-1 activated StAR promoter; AID 652010; 1.1% of 370,000 active; HEK293T StAR-luciferase reporter, SF-1/DAX-1 repression relief; inhibition, % at 6.8 µM;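 active means inhibition above the mean over all tested compounds plus 3 SD, cut at about 3.6% in these data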;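 further: 0% = DAX-1 cells with DMSO and 100% = cells lacking DAX-1 with DMSO; higher inhibition means more luminescence from relief of DAX-1 repression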
ssDAF12 agonist: activates DAF-12 receptor from parasite S. stercoralis. HEK293 ssDAF-12/GRIP1 lit1-tk-luc reporter, luminescence; % of 3 µM dafachronic acid response. 1% of 370,000 active. activation, % at 6.8 µM. AID 652126;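 active means activation above the mean over all tested compounds plus 3 SD, cut at about 0.9% in these data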;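 further: 0% = DMSO-only wells and 100% = 3 µM delta7-dafachronic acid wells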
DAX1 conf: NR0B1 (human) inhibition, confirmation. inhibition, % at 6.8 µM. HEK293T StAR-promoter luciferase reporter, SF-1/DAX-1 repression. shares compounds with DAX1 inh-2. 87% of 2,400 active;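 active means inhibition above the average of every tested compound plus 3 SD, cut at about 3.8% in these data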;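 further: 0% = DAX-1 cells with DMSO and 100% = no DAX-1 control cells with DMSO; active compounds raise luminescence by relieving repression of the StAR reporter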
SF1 mutant ctr: counter-screen for DAX1 inhibitors: nonselective inhibitors with SF-1 AF2 mutant; shares compounds with DAX1 inh-2; HEK293 StAR-luciferase, luminescence; inhibition, % at 6.8 µM; 78% of 2,400 active;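 active means inhibition above the mean of all tested compounds plus 3 SD, cut at about 3% in these data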;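 further: 0% = DAX-1 transfected cells with DMSO and 100% = cells without DAX-1 with DMSO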
LXRb hcDAF ctr: counter-screen for hcDAF-12 agonists: agonists of human LXR-beta; 3,400 tested, under 10 active; HEK293 Gal4-LXR tk-luc reporter, luminescence, 24 h; normalized: DMSO 0%, positive control 100%; shares compounds with hcDAF-12 act; AID 743027; activation, % at 6.8 µM;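 active means mean percent activation of the reporter above a cutoff set as the average over tested compounds plus their standard deviation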
hcDAF12 conf: hcDAF-12 agonism, confirmation assay | shares compounds with hcDAF-12 act | HEK293 hcDAF-12 lit1-tk-luc reporter, luminescence; % of Δ7-dafachronic acid response | activation, % at 6.8 µM | 61% of 3,400 active | AID 743032;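 active means mean activation across triplicate tests above the threshold derived from the earlier primary screen, cut at about 5.5% in these data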;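 further: 0% = DMSO only wells and 100% = 3 µM Δ7-dafachronic acid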
hgDAF12 ag: confirmation of H. glycines DAF-12 agonists; 80% of 3,300 active; shares compounds with hgDAF-12 ag; AID 743050; activation, % at 6.8 µM; HEK293 GAL4-hgDAF12 luciferase reporter, agonist mode; percent of butyrate response;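 active means mean activation over triplicate wells above the hit cutoff derived from the earlier primary screen, cut at about 11% in these data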;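 further: 0% = DMSO low control and 100% = 2 mM sodium butyrate high control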
LXRb DAF12 ctr: counter-screen for DAF-12 agonists: agonists of human LXR-beta; activation, % at 6.8 µM; 3,300 tested, under 10 active; shares compounds with hgDAF-12 ag; HEK293 Gal4-LXR luciferase reporter, 24 h;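 active means mean activation of the triplicate above a set limit carried over from the primary screen, none filed active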
* = called active by the depositor; . = no result shown.

SMILES	hgDAF-12 ag	DAX1 inh-1	hcDAF-12 act	DAX1 inh-2	ssDAF12 agonist	DAX1 conf	SF1 mutant ctr	LXRb hcDAF ctr	hcDAF12 conf	hgDAF12 ag	LXRb DAF12 ctr
COC(=O)[C@]12C[C@H](CC(=O)NCCC(C)C)C(=O)N(CCC3=CCCCC3)C1=C[C@H](C1CCCC1)O[C@@H]2C	2	.	3	-1	-1	.	.	.	.	.	.
CC(C)(C)CCN1CCC[C@H](NC(=O)COc2ccc(F)c(Cl)c2)C1	-3	.	1	.	-1	.	.	.	.	.	.
Cc1cccc(NC(=O)c2cnc3ccccn3c2=O)c1	22*	1	8.8*	7.7*	1	11*	4.4*	2	6.1*	17*	1
O=C(c1ccccc1)n1ccc(-c2cnc(-c3ccccc3)s2)n1	18*	1	7.7*	4.9*	1.0*	13*	5.6*	2	7.1*	20*	1
COc1ccc(C2c3ccc4ccccc4c3Oc3ncn(CCO)c(=N)c32)cc1OC (stereo not drawn)	.	2	.	.	.	.	.	.	.	.	.
CC(C)(C)c1ccc(NC(=O)Nc2ccc(OCC(=O)N3CCOCC3)cc2)cc1	15*	0	6.4*	5.1*	-1	7.8*	4.5*	.	.	22*	1
FC(F)(F)c1cc(CNC2CCC23CCC(c2ccccc2)CC3)ccc1Cl (stereo not drawn)	8	.	0	.	-1	.	.	.	.	.	.
CCOC(=O)Cn1cc(CN2C(C(=O)OC)CN(C3CCCC3)CCS2(=O)=O)nn1 (stereo not drawn)	3	.	-2	0	0	.	.	.	.	.	.
COc1ccccc1C(=O)Nc1nnc(-c2ccco2)s1	19*	4.5*	15*	8.4*	2.0*	12*	9.0*	1	14*	21*	1
CC(C)Oc1cc(O)c2c(=O)c(-c3ccc(O)cc3)coc2c1	26*	1	7.6*	5.3*	0	11*	5.7*	1	5	20*	1
O=C(Nc1nc2cc3c(cc2s1)OCO3)C1CCCCC1	14*	1	9.8*	12*	0	15*	7.7*	1	5	16*	1
O=C(Nc1nc2ccccc2[nH]1)c1cc2ccccc2o1	21*	0	14*	8.0*	1	9.4*	7.6*	1	9.1*	19*	1
CC(=O)Nc1ccc(NC(=O)CSc2ccc(C)cc2)cc1	1	0	-1	0	-1	.	.	.	.	.	.
CC1CCCC(C)N1C(=O)CSc1nnc(-c2cccs2)o1 (stereo not drawn)	18*	2	5	4.7*	0	11*	8.0*	.	.	17*	1
CCCCCn1cc(CCC(=O)Nc2ccc(N(C)c3ccccn3)cc2)c2ccccc21	6	.	-1	0	-1	.	.	.	.	.	.
Cc1c(C(=O)N2c3ccccc3CC2C)oc2ccccc12 (stereo not drawn)	18*	3	11*	5.3*	2.3*	8.8*	6.1*	1	17*	20*	1
COc1ccc(/C=C2\SC(=O)N(CCNC(=O)C3CC4C=CC3C4)C2=O)cc1 (stereo not drawn)	21*	3	3	5.5*	0	8.6*	4.3*	.	.	23*	1
COc1cc(OC)cc(-c2nc(-c3cccs3)no2)c1	4	0	1	1	-1	.	.	.	.	.	.
CN(C)c1ccc(/C=N\NC(=O)c2csnn2)cc1	17*	0	6.5*	5.0*	1.3*	12*	6.1*	.	.	19*	1
CCn1c(=O)cc(SCC(=O)N2CCCCC2)c2ccccc21	0	1	0	0	-1	.	.	.	.	.	.
